Results reported in PubChem BioAssay (NCATS).
Results filed as inconclusive are left out. Active and inactive are the calls of the source. Unless noted, calls come from the whole dose curve; as a rule, active = well fitted curve in the direction sought with a large enough effect; inconclusive = small, poorly fitted or top-dose-only effect, or another doubt; inactive = no such curve, though single readings can be large; an effect the other way counts as inactive or inconclusive.

Assays:
[1] = molecular target: Lysosomal acid glucosylceramidase (Homo sapiens) (UniProt P04062); assay: Glucocerebrosidase-p2 (AID 348; in the data active = potency below about 10 µM; note: potency is the fitted concentration of half-maximal effect); conditions: purified GBA, blue fluorogenic substrate, 40 min
Summary of the method: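 Normal human glucocerebrosidase (0.2 nM) with blue fluorogenic substrate (80 uM final) in citrate/phosphate pH 5.9 with 10mM sodium taurocholate, 0.01% tween-20; 40 min RT, NaOH/glycine stop; fluorescence Ex 365/Em 440; AC50 from a titration from 0.6 nM upwards.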

[2] = molecular target: Cytochrome P450 1A2 (Homo sapiens) (UniProt P05177); assay: p450-cyp1a2 (AID 410; calls by dose curve; note: potency is the fitted concentration of half-maximal effect)
Summary of the method: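 O-Demethylation of luciferin 6' methyl ether by human CYP1A2 is monitored as luciferase luminescence. Substrate sits at Km (100uM); enzyme is 20nM. Values are scaled to 57 uM furafylline as maximal inhibition.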

[3] = NFAT Signaling Pathway (AID 444; active = well fitted curve in either direction with a large enough effect, not every such curve was filed as active;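 note: carbachol stimulus at about its EC50 of 1 µM final; % is set by controls: 0 for no effect and ±100 for the full control effect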); conditions: Jurkat NFAT-bla M1, carbachol, beta-lactamase ratio, 5 h; at 7.69 µM (top of the series) unless noted
Summary of the method: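 Jurkat cells carrying an NFAT-driven β-lactamase reporter and co-transfected muscarinic M1 receptor were treated with compound plus carbachol (1 uM final, an EC50 level) for 5 h at 37 °C. CCF4 loading followed for 1 h at RT; 460/530 nm ratio gave %activity.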

[4] = Stat Signaling Pathway (AID 446; active = well fitted curve in either direction with a large enough effect, not every such curve was filed as active;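 note: ME-180 cervical cancer cells given 40 pM IL-6 alongside compound; SIE-controlled beta-lactamase reporter measured as 460/530 nm FRET emission ratio; % is set by controls: 0 for no effect and ±100 for the full control effect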); conditions: ME-180 SIE beta-lactamase reporter, IL-6 stimulated, 5 h; at 7.69 µM (top of the series) unless noted
Summary of the method: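 FRET read-out (405 nm excitation, 460/530 nm emission) of a beta-lactamase reporter under a STAT-inducible element in ME-180 cervical carcinoma cells. Cells with compound receive 40 pM IL-6 for 5 h. Values are normalised to AC90 stimulation and AC90 JAK-inhibitor controls.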

[5] = molecular target: Glucocorticoid receptor (Homo sapiens) (UniProt P04150); assay: GR-GFP Redistribution (AID 450;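 active = compounds whose dose series gives a full or clear partial fitted curve of increased nuclear translocation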; note: potency is the fitted concentration of half-maximal effect); conditions: U2OS GR-GFP nuclear translocation, laser cytometry, 2 h
[6] = molecular target: Glucocorticoid receptor (Homo sapiens) (UniProt P04150); assay: GR-EFC Redistribution (AID 451; calls by dose curve; note: potency is the fitted concentration of half-maximal effect); conditions: CHO-K1 GR-EFC translocation, beta-gal luminescence, 2 h
Summary of the method: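 CHO-K1 cells stably expressing nuclear-localized β-gal enzyme acceptor and GR fused C-terminally to the enzyme donor fragment; ligand-driven nuclear translocation restores β-gal by complementation. Compounds titrated up to 46 uM final, 2 h at 37 °C; luminescence read.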

[7] = molecular target: Mitogen-activated protein kinase 10 (Mus musculus) (UniProt Q61831); assay: JNK3 AlphaScreen Assay (AID 530; active = well fitted curve in either direction with a large enough effect, not every such curve was filed as active;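 note: kinase came from lysate of stimulated human HepG2 cells; signal reports phosphorylation of biotinylated GST-cJun 1-79 at Ser73 with 10 µM ATP; % is set by controls: 0 for no effect and ±100 for the full control effect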)
Summary of the method: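 Phosphorylation of biotinylated GST-cJun(1-79) at Ser73 is measured by AlphaScreen proximity luminescence. Enzyme is JNK3 in HepG2 lysates activated with interleukin-1beta and tumor necrosis factor alpha; ATP is 10 uM final.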

[8] = molecular target: Cytochrome P450 3A4 (Homo sapiens) (UniProt P08684); assay: qHTS Assay for Activators of Cytochrome P450 3A4 (AID 885); note: nearly all actives have a fitted effect of over 65% in size
Summary of the method: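 Luminescent readout of luciferin formed from 25 uM Luciferin-PPXE (KM level) by 20 nM CYP3A4 in 200 mM KPO4, with 60 min NADPH-driven reaction at room temperature after 10 min compound exposure. Ketoconazole (57 uM) defined 100% inhibition.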

[9] = molecular target: Dual specificity protein kinase CLK4 (Homo sapiens) (UniProt Q9HAZ1); assay: qHTS Assay for Inhibitors of CDC-like Kinase 4 (ADP-Glo Assay) (AID 1771); note: nearly all actives have a fitted effect of over 70% in size; note: potency is the fitted concentration of half-maximal effect
Summary of the method: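 Compounds are pin-transferred onto substrate mix (100 uM RS peptide, 1 uM ATP), then 25 nM Clk4 is added. After 1 hr at room temperature, ADP-Glo reagent runs 45 min, detection reagent 30 min, then luminescence is read.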

[10] = molecular target: Dual specificity protein kinase CLK4 (Homo sapiens) (UniProt Q9HAZ1); assay: qHTS Assay for Inhibitors of CDC-like Kinase 4 (ADP-FP Assay) (AID 1795); note: nearly all actives have a fitted effect of over 60% in size; note: potency is the fitted concentration of half-maximal effect
Summary of the method: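 FP readout: Orange Transcreener ADP2 tracer (4 nM) plus ADP antibody, read after 30 min at room temperature. Kinase step: 6.25 nM Clk4, 100 uM RS peptide, 1 uM ATP, pH 7.5, 1 h.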

[11] = molecular target: Ubiquitin carboxyl-terminal hydrolase 1 (Homo sapiens) (UniProt O94782); assay: Inhibitors of USP1/UAF1: Pilot qHTS (AID 504865); note: nearly all actives have a fitted effect of over 35% in size; note: potency is the fitted concentration of half-maximal effect
Summary of the method: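 1nM USP1/UAF1 + cpd, 15 min RT; start w/ Ub-Rho 150nM final; kinetic FL 480/540 nm, 6 reads q60 s. Buffer 50mM HEPES pH 7.8, 0.5mM EDTA, 1mM TCEP, 0.01% Tween-20, 0.1 mg/ml BSA.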

[12] = Primary qHTS for small molecule stabilizers of the endoplasmic reticulum resident proteome: Secreted ER Calcium Modulated Protein (SERCaMP) assay (AID 1508630); note: % is set by controls: 0 for no effect and ±100 for the full control effect
Summary of the method: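 The SH-SY5Y reporter protocol was run at 3 concentrations up to 38.3 uM (primary) or 11 concentrations (follow-up): 16 h compound, 100 nM thapsigargin for 4 h, then extracellular luciferase luminescence.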

[13] = AP1 Signaling Pathway (AID 357; active = well fitted curve in either direction with a large enough effect, not every such curve was filed as active; note: % is set by controls: 0 for no effect and ±100 for the full control effect); conditions: ME-180 AP-1-bla reporter, EGF-induced, beta-lactamase ratio, 5 h; at 7.69 µM (top of the series) unless noted
Summary of the method: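 ME-180 cells with beta-lactamase reporter under AP-1 response element, stimulated with EC50 EGF; compounds tested in titration series, 5 h at 37 °C. CCF4 substrate added 2.5 h at room temperature; 460/530 nm emission ratio gave %activity and AC50.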

[14] = molecular target: Cytochrome P450 2C19 (Homo sapiens) (UniProt P33261); assay: qHTS Assay for Inhibitors and Substrates of Cytochrome P450 2C19 (AID 899); note: potency is the fitted concentration of half-maximal effect; nearly all actives have a fitted effect of over 60% in size
Summary of the method: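 In 50mM KPO4, the reaction held 5nM enzyme and KM-level (10uM) Luciferin-H EGE; it ran 60 min at 37C after NADPH regeneration and a 10 min compound preincubation. Luminescence values were scaled to 57uM ketoconazole as complete inhibition.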

[15] = qHTS Assay for Identification of Small Molecule Agonists for Hypoxia Response Element Signaling Pathway (AID 914; active = well fitted activation curve with a large enough effect in the signal ratio, with a control signal flat, not every such curve was filed as active; the % refers to the signal ratio; note: potency is the fitted concentration of half-maximal effect; for activation: % of control where 0% means no effect); conditions: ME-180 (cervical carcinoma) HRE-bla reporter, beta-lactamase ratio, CoCl2, 17 h; activation: hits give high values
Summary of the method: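 A beta-lactamase reporter under hypoxia response element control in ME-180 cells served as the system. Compound titrations plus EC50 CoCl2 ran 17 h at 37 degrees Celsius; AC50 values were fitted from %Activity.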

[16] = molecular target: 3',5'-cyclic-AMP phosphodiesterase 4B (Homo sapiens) (UniProt Q07343); assay: qHTS Assay for Inhibitors of PDE-IV (AID 607; active = well fitted activation curve with a large enough effect in the main read-out, with a control signal flat, not every such curve was filed as active; note: % of control where 0% means no effect)
Summary of the method: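 Cell-based read-out of cAMP via a modified cyclic nucleotide-gated channel and membrane potential dye (535/590 nm) in HEK293 cells expressing PDE4 endogenously. Compounds tested up to 22.9 uM final; 100 uM RO 20-1724 reference.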

[17] = molecular target: Cytochrome P450 3A4 (Homo sapiens) (UniProt P08684); assay: qHTS Assay for Inhibitors and Substrates of Cytochrome P450 3A4 (AID 884); note: potency is the fitted concentration of half-maximal effect; nearly all actives have a fitted effect of over 50% in size
Summary of the method: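 Luminescent readout of luciferin produced by CYP3A4 (20 nM) dealkylation of Luciferin-PPXE, 25 uM (its KM). NADPH-driven reaction ran 60 min at RT after 10 min compound preincubation; data scaled to 57 uM ketoconazole as 100% inhibition.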

Sequence of 3',5'-cyclic-AMP phosphodiesterase 4B (Homo sapiens) (Q07343 whole entry, looked up): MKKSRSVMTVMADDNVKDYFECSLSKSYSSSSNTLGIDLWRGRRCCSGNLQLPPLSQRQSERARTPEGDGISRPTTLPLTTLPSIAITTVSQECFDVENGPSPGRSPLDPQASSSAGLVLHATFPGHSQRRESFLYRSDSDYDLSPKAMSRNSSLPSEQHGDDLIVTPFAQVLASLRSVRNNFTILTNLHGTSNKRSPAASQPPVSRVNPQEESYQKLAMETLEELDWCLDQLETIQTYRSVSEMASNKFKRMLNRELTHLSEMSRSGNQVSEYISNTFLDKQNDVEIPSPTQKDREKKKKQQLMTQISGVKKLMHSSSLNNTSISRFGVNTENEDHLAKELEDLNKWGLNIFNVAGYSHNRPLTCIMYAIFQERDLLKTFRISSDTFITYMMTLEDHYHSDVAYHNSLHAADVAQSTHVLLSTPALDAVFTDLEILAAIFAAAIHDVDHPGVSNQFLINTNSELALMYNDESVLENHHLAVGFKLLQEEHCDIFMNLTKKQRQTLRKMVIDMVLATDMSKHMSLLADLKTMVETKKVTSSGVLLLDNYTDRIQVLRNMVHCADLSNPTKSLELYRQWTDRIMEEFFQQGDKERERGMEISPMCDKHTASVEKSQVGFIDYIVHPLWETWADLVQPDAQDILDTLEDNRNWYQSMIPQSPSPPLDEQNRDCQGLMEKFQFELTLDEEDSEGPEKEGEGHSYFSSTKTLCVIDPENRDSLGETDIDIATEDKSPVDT
Sequence of Cytochrome P450 3A4 (Homo sapiens) (P08684 whole entry, looked up): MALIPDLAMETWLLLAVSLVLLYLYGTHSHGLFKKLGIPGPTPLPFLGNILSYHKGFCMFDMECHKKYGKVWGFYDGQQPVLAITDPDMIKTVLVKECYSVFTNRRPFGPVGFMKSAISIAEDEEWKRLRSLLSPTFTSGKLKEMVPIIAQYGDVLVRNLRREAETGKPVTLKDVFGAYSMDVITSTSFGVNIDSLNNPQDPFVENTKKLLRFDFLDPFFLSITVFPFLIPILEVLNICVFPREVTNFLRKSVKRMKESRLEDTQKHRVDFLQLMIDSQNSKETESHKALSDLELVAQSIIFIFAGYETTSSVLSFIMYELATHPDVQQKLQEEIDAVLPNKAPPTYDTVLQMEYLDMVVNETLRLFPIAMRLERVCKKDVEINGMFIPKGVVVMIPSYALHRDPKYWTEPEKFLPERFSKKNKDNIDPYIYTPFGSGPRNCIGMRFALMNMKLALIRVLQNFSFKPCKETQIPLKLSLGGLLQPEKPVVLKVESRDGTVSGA
Sequence of Glucocorticoid receptor (Homo sapiens) (P04150 whole entry, looked up, the tested form may be a part): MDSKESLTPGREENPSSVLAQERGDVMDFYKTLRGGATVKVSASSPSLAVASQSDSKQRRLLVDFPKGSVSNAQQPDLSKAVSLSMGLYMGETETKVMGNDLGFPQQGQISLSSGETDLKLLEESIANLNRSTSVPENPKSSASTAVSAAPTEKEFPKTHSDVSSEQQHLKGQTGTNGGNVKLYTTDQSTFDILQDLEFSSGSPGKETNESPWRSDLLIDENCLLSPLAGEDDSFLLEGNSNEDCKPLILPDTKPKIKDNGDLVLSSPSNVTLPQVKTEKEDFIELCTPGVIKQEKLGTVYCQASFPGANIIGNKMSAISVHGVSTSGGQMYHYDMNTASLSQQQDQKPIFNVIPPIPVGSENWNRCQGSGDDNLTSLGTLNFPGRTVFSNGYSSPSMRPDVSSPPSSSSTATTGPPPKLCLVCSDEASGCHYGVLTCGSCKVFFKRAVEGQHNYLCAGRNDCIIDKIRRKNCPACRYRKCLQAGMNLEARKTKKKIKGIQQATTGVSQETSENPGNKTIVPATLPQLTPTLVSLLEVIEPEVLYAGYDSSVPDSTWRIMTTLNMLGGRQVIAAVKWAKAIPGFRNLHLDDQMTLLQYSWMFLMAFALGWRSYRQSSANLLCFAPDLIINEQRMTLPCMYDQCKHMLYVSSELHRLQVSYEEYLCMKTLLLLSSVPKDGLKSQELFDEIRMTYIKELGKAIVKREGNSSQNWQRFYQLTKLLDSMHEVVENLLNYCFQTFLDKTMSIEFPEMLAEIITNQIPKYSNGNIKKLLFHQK
Sequence of Cytochrome P450 1A2 (Homo sapiens) (P05177 whole entry, looked up): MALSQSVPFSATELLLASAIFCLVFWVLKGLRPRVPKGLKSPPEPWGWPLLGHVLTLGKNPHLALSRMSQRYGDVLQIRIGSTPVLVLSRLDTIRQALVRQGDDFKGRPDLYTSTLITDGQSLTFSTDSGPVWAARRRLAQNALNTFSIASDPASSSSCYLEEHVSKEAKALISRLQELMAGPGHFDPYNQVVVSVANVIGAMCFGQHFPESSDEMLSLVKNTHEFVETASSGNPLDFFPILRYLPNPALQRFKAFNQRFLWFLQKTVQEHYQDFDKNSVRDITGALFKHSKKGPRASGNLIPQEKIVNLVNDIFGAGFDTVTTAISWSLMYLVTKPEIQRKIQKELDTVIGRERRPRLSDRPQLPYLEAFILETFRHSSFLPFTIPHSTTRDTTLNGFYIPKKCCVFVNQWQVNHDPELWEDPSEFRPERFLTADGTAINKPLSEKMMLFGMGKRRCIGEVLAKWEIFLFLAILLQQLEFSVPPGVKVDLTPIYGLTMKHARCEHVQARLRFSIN
Sequence of Dual specificity protein kinase CLK4 (Homo sapiens) (Q9HAZ1 whole entry, looked up): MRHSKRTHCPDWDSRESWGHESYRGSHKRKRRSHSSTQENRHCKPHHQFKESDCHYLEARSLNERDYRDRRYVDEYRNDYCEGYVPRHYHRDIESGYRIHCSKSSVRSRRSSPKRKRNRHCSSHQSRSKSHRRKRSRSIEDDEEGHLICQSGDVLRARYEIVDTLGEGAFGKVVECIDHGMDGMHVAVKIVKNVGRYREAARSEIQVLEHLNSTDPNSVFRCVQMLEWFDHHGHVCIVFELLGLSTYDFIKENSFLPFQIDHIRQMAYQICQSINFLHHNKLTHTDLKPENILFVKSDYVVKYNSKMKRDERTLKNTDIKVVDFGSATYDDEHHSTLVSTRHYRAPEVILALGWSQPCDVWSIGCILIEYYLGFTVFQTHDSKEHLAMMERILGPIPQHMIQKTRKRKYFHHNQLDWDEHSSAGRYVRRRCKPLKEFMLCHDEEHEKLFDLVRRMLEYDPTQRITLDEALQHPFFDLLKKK
Sequence of Lysosomal acid glucosylceramidase (Homo sapiens) (P04062 whole entry, looked up): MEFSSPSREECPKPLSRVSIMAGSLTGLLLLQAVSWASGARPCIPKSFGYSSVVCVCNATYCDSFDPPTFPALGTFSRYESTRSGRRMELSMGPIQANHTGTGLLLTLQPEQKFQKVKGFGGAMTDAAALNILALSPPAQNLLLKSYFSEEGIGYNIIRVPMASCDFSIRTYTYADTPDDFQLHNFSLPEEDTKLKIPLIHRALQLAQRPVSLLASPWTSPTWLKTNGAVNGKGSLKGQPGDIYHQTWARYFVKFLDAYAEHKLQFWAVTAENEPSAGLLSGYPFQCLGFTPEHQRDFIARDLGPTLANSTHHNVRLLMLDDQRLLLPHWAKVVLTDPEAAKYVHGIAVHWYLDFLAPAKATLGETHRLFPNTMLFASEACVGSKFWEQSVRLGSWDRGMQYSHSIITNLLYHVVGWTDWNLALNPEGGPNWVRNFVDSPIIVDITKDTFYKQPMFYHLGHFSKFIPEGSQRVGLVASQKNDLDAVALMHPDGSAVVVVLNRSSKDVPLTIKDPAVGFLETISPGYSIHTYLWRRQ
Sequence of Ubiquitin carboxyl-terminal hydrolase 1 (Homo sapiens) (O94782 whole entry, looked up): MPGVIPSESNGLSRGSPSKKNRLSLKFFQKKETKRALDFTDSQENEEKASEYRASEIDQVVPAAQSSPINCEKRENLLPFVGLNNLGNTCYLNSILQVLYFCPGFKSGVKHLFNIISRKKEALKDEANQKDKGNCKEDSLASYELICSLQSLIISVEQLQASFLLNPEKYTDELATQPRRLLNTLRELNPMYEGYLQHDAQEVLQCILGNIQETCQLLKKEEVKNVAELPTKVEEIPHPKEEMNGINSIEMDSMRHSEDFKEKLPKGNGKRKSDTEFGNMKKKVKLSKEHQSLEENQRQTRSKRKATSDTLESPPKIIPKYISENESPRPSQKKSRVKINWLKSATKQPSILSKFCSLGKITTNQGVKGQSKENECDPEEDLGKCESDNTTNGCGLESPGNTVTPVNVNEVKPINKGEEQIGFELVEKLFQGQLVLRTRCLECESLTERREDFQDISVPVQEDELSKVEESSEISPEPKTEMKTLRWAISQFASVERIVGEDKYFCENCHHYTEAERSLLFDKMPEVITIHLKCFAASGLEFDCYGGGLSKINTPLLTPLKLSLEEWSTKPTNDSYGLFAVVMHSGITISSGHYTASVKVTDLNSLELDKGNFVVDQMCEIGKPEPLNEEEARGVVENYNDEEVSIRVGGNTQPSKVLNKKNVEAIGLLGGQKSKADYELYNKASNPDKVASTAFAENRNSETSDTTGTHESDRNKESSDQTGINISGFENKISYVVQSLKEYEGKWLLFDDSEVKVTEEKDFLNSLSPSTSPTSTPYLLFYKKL
Sequence of Cytochrome P450 2C19 (Homo sapiens) (P33261 whole entry, looked up): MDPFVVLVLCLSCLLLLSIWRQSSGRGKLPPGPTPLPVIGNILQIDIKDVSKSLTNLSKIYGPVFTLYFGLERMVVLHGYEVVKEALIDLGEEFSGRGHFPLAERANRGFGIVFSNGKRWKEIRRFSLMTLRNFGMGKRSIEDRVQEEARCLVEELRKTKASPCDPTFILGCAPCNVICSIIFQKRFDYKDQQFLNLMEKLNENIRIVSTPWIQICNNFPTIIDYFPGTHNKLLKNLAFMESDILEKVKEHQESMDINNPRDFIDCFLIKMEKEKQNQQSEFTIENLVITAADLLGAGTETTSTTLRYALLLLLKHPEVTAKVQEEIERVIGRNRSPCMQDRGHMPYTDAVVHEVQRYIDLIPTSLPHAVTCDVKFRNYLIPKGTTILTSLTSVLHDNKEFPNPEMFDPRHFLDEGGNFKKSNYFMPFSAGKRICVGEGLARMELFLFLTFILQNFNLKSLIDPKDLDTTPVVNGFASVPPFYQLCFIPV

COc1ccc(-c2nc3cnc(OC)nc3n(CCc3ccccc3)c2=O)cc1
active: Potency [2] 6.31 µM
inactive: Potency [1] > 11.4 µM | activity change, negative = inhibition [3] 1.97% | activity, negative = inhibition [4] 2.61% | Potency [5] > 9.22 µM | Potency [6] > 46 µM | Potency [7] | Potency [8] | Potency [9] | Potency [10] | Potency [11] | outcome [12]

Cc1nc2cnc(N(C)C)nc2n(CCc2ccccc2)c1=O
inactive: Potency [1] > 11.4 µM | activity change, negative = inhibition [13] -5.39% | activity change, negative = inhibition [3] -14.5% | Potency [5] > 9.22 µM | Potency [6] > 46 µM | Potency [7] | Potency [8] | activation [15] -12% | Potency [10] | Potency [11] | outcome [12]
active: Potency [2] 1.26 µM | Potency [14] 0.631 µM | Potency [9] 35.5 µM

O=c1c(-c2ccccc2)nc2cnc(N3CCOCC3)nc2n1C[C@H]1CCCO1
inactive: Potency [1] > 11.4 µM | activity change, negative = inhibition [13] 17% | activity, negative = inhibition [4] 20.8% | Potency [5] > 9.22 µM | Potency [6] > 46 µM | Potency [7] | Potency [16] | Potency [8] | Potency [9] | Potency [10] | Potency [11] | outcome [12]
active: Potency [2] 3.16 µM

CN(C)c1cc(-c2cccc(NS(C)(=O)=O)c2)ncn1
active: Potency [2] 1.26 µM
inactive: Potency [1] > 11.4 µM | activity change, negative = inhibition [13] 3.12% | activity change, negative = inhibition [3] 18.4% | Potency [5] > 46 µM | Potency [6] > 46 µM | Potency [7] | Potency [8] | Potency [9] | Potency [10] | Potency [11] | outcome [12]

N#CCCn1c(=O)c(-c2ccc(Cl)cc2)nc2cnc(N3CCNCC3)nc21
inactive: Potency [1] > 11.4 µM | Potency [5] > 9.22 µM | Potency [6] > 46 µM | Potency [7] | Potency [16] | Potency [8] | Potency [9] | Potency [10] | Potency [11] | outcome [12]

CCNc1ncc2nc(-c3cc(F)cc(F)c3)c(=O)n(CCc3ccccc3)c2n1
active: activity change, negative = inhibition [13] 109% [activator] | Potency [2] 25.1 µM | activity change, negative = inhibition [3] 137% [activator] | Potency [15] 1 µM | Potency [11] 20 µM
inactive: Potency [1] > 11.4 µM | Potency [5] > 9.22 µM | Potency [6] > 46 µM | Potency [7] | Potency [16] | Potency [8] | Potency [9] | Potency [10] | outcome [12]

COCCn1c(=O)c(-c2cccc(C#N)c2)nc2cnc(N3CCOCC3)nc21
inactive: Potency [1] > 11.4 µM | activity change, negative = inhibition [13] -16.2% | activity change, negative = inhibition [3] -8.26% | activity, negative = inhibition [4] 3.4% | Potency [5] > 9.22 µM | Potency [6] > 46 µM | Potency [7] | Potency [16] | Potency [9] | Potency [10] | Potency [11] | outcome [12]
active: Potency [2] 10 µM

Cn1c(=O)c(-c2cc(F)cc(F)c2)nc2cncnc21
active: Potency [2] 0.631 µM
inactive: Potency [1] > 11.4 µM | activity change, negative = inhibition [13] -3.06% | activity change, negative = inhibition [3] 3.39% | activity, negative = inhibition [4] 5.34% | Potency [5] > 9.22 µM | Potency [6] > 46 µM | Potency [7] | Potency [16] | Potency [8] | Potency [9] | Potency [10] | Potency [11] | outcome [12]

Cc1cnc(CNc2ncncc2-c2ccc(N(C)C)cc2)cn1
active: Potency [2] 3.16 µM | Potency [17] 2 µM | Potency [9] 15.8 µM
inactive: Potency [1] > 11.4 µM | activity change, negative = inhibition [13] 3.22% | activity change, negative = inhibition [3] -0.821% | activity, negative = inhibition [4] 13.6% | Potency [5] > 46 µM | Potency [6] > 46 µM | Potency [7] | Potency [16] | Potency [8] | Potency [10] | Potency [11] | outcome [12]

CN(C)C(=O)c1ccc(-c2cncnc2Nc2ccc(F)cc2)cc1
inactive: activity change, negative = inhibition [13] -12.8% | activity change, negative = inhibition [3] 5.12% | activity, negative = inhibition [4] 9.71% | Potency [5] > 46 µM | Potency [6] > 46 µM | Potency [7] | Potency [10] | Potency [11] | outcome [12]
active: Potency [9] 25.1 µM

COCCn1c(=O)cnc2cnc(N3CCOCC3)nc21
inactive: Potency [1] > 11.4 µM | activity change, negative = inhibition [13] 8.71% | activity change, negative = inhibition [3] -0.664% | activity, negative = inhibition [4] -12.6% | Potency [5] > 9.22 µM | Potency [6] > 46 µM | Potency [7] | Potency [16] | activation [15] -5.07% | Potency [9] | Potency [10] | Potency [11] | outcome [12]

COc1ccccc1-c1cncnc1N(C)Cc1ccco1
inactive: Potency [1] > 11.4 µM | activity change, negative = inhibition [13] -9.6% | activity, negative = inhibition [4] 17% | Potency [5] > 46 µM | Potency [6] > 46 µM | Potency [7] | Potency [16] | Potency [8] | activation [15] -12.2% | Potency [9] | Potency [10] | Potency [11] | outcome [12]
active: Potency [2] 15.8 µM | Potency [17] 1.26 µM

N#Cc1cccc(-c2ccc3ncnc(N4CCNCC4)c3c2)c1
active: Potency [2] 0.631 µM | Potency [9] 22.4 µM | Potency [10] 11.2 µM | Potency [11] 20 µM
inactive: activity change, negative = inhibition [13] -0.846% | activity change, negative = inhibition [3] 6.74% | activity, negative = inhibition [4] 11.7% | Potency [5] > 46 µM | Potency [6] > 46 µM | Potency [7] | Potency [16] | Potency [8] | outcome [12]
